# Source: the supplement of paper PMC10849652
# Targets with a hit are over-represented here; the source holds about 8,800 in all. About 0.5% of all pairs of compound and target were hits. A number with no mark means an inactive call.
# What was measured:
# Assay in all cases: log2 fold change, soluble protein after heating vs DMSO (PISA); higher = thermal stabilisation; K562 lysate, 10 uM; active = over 0.2 and 3.5 SD of the protein, either way, in both replicates (recomputed)
# [1] = compound: CS(=O)(=O)CCNCc1ccc(-c2ccc3ncnc(Nc4ccc(OCc5cccc(F)c5)c(Cl)c4)c3c2)o1 [lapatinib]
# Outline: (§1)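 Soluble protein was defined as the supernatant remaining after 21,000xg for 90 min, following pooling of heated aliquots and adjustment to 0.5% NP-40 at 4°C. Before that, crude K562 extract at 1 mg/mL protein in PBS pH 7.4 with 1 mM MgCl2 was treated with 10 μM compound for 30 min and heated for 3 min across 48°C-58°C. Quantification used TMTpro 16plex LC-MS/MS with channel sums equalised, and values are log-two fold changes in thermal stability relative to solvent controls from duplicates.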
# [2] = compound: CS(=O)(=O)N1CCN(Cc2cc3nc(-c4cccc5[nH]ncc45)nc(N4CCOCC4)c3s2)CC1 [pictilisib]
# Outline: as §1
# [3] = compound: C[C@@H](Oc1cc(-c2cnn(C3CCNCC3)c2)cnc1N)c1c(Cl)ccc(F)c1Cl [crizotinib]
# Outline: as §1
# [4] = compound: C[C@H](C1=CC=C(C=C1)C(=O)NC2=C3C=CNC3=NC=C2)N
# Outline: as §1
# [5] = compound: C[C@H](Nc1ncnc2nc[nH]c12)c1cc2cccc(Cl)c2c(=O)n1-c1ccccc1 [duvelisib]
# Outline: as §1
# [6] = compound: Cc1cc(Nc2cc(CN3CCOCC3)c3nc(C)c(Cc4ccc(Cl)cc4F)n3n2)n[nH]1 [gandotinib]
# Outline: as §1
# [7] = compound: Cc1cc(Nc2cc(N3CCN(C)CC3)nc(Sc3ccc(NC(=O)C4CC4)cc3)n2)n[nH]1 [tozasertib]
# Outline: as §1
# [8] = compound: Cc1ccc(-n2nc(C(C)(C)C)cc2NC(=O)Nc2ccc(OCCN3CCOCC3)c3ccccc23)cc1 [doramapimod]
# Outline: as §1
# [9] = compound: Cc1ccc(NC(=O)c2ccc(CN3CC[C@H](N(C)C)C3)c(C(F)(F)F)c2)cc1Nc1nccc(-c2cncnc2)n1 [bafetinib]
# Outline: as §1
# [10] = compound: Cc1cccc(CC(=O)N2CCc3c2ccc(-c2cn(C)c4ncnc(N)c24)c3F)n1
# Outline: as §1
# Sequence of UniProt Q12933 (Q12933 whole entry, looked up): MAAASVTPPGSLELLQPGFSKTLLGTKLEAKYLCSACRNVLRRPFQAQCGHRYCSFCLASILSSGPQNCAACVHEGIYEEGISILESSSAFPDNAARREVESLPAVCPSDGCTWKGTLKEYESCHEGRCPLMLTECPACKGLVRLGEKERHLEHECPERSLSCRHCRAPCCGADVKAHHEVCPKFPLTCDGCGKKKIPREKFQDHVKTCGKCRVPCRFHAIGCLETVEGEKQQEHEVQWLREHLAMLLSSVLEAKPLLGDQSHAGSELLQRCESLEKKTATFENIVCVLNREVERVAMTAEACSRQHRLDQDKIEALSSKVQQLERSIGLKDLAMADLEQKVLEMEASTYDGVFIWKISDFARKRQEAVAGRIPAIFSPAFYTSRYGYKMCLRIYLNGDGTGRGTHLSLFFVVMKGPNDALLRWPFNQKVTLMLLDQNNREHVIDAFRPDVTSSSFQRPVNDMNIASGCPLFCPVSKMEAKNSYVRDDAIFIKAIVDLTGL
# Sequence of UniProt Q9UNS1 (Q9UNS1 whole entry, looked up): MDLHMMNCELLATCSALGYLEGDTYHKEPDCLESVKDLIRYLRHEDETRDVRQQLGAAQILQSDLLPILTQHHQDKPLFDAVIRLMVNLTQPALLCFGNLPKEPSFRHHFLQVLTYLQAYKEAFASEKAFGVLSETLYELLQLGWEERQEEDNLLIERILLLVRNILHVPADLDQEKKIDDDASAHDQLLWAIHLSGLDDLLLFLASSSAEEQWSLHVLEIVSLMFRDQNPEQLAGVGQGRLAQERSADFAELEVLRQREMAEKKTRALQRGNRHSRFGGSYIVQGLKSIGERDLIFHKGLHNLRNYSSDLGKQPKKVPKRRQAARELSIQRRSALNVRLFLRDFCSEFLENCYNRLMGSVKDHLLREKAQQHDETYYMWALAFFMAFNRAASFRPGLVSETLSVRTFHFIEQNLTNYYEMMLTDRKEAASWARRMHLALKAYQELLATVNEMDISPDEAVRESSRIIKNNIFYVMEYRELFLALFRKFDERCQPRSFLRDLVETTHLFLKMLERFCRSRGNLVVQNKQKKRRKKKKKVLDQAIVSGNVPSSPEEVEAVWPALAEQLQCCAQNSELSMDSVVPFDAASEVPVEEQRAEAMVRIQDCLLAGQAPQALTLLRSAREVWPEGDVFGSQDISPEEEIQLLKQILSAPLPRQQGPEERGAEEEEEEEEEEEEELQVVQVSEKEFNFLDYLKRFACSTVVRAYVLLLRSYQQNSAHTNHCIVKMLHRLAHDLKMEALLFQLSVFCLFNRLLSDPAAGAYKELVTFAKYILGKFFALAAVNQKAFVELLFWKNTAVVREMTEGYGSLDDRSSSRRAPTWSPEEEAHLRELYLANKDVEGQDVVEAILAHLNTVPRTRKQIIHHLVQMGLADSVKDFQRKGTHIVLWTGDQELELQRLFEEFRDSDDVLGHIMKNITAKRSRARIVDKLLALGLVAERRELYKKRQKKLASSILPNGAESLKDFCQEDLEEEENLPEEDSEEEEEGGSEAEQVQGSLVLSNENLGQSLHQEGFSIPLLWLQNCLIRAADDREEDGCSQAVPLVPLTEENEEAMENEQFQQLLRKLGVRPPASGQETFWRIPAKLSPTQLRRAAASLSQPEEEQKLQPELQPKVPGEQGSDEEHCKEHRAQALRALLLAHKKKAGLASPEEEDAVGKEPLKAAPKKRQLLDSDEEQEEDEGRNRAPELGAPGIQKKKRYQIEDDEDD
# Sequence of UniProt Q15813 (Q15813 whole entry, looked up): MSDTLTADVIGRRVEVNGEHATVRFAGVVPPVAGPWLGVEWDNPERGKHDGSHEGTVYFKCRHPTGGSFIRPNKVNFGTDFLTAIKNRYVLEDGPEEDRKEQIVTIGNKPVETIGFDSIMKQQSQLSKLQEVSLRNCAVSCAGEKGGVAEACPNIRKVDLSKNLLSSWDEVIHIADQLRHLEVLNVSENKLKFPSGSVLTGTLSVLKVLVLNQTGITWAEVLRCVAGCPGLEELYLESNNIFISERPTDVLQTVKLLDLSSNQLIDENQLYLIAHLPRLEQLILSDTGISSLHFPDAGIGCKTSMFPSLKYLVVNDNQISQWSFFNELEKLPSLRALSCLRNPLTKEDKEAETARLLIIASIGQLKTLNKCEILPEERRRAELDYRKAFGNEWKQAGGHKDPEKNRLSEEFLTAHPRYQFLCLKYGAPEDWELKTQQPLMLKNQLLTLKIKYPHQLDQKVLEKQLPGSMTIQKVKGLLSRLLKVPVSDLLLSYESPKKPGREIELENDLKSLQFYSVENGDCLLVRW
# Sequence of UniProt O43493 (O43493 whole entry, looked up): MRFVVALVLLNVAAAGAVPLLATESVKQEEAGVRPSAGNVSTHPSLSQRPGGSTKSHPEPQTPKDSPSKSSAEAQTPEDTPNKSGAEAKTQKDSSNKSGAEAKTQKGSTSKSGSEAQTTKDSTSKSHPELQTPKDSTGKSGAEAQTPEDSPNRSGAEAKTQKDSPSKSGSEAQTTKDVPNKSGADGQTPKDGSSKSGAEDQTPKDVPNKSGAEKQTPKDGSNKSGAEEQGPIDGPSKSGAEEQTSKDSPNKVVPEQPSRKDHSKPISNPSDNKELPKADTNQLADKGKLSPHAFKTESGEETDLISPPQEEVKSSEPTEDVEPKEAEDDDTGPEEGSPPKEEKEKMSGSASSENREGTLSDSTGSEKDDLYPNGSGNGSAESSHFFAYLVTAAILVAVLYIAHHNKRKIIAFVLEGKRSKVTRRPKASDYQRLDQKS
# Sequence of UniProt P68371 (P68371 whole entry, looked up): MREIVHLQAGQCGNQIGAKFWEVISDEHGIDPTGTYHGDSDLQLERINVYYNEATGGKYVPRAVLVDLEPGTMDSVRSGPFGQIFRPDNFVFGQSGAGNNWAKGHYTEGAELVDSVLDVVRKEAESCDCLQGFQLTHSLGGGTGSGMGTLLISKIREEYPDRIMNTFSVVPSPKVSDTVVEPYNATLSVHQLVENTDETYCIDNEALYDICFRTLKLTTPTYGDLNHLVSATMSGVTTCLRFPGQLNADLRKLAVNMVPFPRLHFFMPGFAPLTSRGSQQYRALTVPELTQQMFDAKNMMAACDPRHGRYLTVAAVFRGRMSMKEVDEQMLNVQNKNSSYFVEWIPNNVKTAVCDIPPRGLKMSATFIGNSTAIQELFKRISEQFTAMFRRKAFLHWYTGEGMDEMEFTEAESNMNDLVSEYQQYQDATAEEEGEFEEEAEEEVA
# Sequence of UniProt Q12815 (Q12815 whole entry, looked up): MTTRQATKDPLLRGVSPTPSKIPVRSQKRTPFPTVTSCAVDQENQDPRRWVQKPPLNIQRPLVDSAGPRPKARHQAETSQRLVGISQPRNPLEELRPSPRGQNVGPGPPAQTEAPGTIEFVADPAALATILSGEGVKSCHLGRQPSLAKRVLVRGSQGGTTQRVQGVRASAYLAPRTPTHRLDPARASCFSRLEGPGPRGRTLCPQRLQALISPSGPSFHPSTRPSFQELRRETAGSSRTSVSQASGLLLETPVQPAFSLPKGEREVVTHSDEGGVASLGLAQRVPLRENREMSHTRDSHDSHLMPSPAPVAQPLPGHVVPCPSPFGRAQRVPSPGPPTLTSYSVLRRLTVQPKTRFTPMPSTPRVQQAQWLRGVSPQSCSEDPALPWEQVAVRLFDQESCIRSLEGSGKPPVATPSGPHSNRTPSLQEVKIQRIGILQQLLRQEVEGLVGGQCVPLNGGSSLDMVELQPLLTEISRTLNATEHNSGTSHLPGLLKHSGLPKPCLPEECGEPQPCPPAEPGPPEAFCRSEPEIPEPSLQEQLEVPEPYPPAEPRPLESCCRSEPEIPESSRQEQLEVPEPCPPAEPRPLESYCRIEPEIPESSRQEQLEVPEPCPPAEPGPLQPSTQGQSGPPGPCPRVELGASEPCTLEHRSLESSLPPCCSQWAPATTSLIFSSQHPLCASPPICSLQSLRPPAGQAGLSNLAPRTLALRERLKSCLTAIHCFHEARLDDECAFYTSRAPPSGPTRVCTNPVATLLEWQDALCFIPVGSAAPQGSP
# Sequence of UniProt Q5TEJ8 (Q5TEJ8 whole entry, looked up): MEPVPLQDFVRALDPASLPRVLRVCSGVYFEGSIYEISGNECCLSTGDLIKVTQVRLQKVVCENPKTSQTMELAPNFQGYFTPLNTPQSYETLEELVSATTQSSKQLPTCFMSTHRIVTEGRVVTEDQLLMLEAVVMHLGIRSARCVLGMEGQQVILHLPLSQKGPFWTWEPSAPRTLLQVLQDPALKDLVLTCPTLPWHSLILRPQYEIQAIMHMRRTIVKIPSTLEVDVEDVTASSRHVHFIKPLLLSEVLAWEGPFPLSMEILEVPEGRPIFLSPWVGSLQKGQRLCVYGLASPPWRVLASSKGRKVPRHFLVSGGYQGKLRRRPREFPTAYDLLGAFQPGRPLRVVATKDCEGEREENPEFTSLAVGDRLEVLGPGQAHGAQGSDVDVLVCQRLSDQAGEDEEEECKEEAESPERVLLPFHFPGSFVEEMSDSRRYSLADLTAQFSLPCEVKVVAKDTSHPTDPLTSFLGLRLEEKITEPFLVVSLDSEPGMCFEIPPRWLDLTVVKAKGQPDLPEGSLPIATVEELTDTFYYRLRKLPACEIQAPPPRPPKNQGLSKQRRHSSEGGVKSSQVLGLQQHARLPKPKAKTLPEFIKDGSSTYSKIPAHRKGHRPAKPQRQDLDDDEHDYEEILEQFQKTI
# Sequence of UniProt Q8TBZ6 (Q8TBZ6 whole entry, looked up): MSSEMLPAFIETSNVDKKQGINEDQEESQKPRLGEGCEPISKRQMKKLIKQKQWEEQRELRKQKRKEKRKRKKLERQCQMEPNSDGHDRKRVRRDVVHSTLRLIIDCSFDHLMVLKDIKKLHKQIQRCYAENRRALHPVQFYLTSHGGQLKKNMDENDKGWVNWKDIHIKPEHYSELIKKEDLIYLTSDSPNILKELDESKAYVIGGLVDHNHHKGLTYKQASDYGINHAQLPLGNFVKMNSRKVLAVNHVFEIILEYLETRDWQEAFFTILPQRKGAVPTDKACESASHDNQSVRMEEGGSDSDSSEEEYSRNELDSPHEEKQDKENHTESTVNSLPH
# Sequence of UniProt P61960 (P61960 whole entry, looked up): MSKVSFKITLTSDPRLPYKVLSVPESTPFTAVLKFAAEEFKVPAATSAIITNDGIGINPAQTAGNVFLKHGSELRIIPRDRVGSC
Target,log2 fold change [1],log2 fold change [2],log2 fold change [3],log2 fold change [4],log2 fold change [5],log2 fold change [6],log2 fold change [7],log2 fold change [8],log2 fold change [9],log2 fold change [10]
TRMT10A (UniProt Q8TBZ6),0.042,0.083,0.031,-0.041,0.001,0.02,-0.047,0.001,0.012,0.059
TPX2 (UniProt Q9ULW0),0.008,0.032,0.023,0.01,0.002,0.04,-0.003,0.049,-0.023,-0.011
UBL4A (UniProt P11441),-0.003,-0.057,0.112,0.253 (active),0.007,-0.157,0.076,-0.029,-0.044,-0.06
TIMELESS (UniProt Q9UNS1),0.017,-0.017,-0.077,-0.042,-0.029,-0.12,-0.026,-0.02,-0.082,0.032
TTMP isoform 3 (UniProt Q5BVD1),-0.1,0.013,-0.241,-0.618 (active),0.138,0.384,-0.022,0.137,-0.197,0.47
TPM4 isoform 2 (UniProt P67936),0.007,0,0.091,0.329 (active),0.011,-0.138,-0.027,0.002,0.075,-0.164
TUBA4A (UniProt P68366),-0.02,0.012,-0.048,-0.066,0.034,0.121,0.011,0.045,-0.028,0.035
TCP11L1 (UniProt Q9NUJ3),-0.008,-0.028,-0.022,-0.204,-0.024,0.066,-0.069,-0.017,-0.007,0.146
TBC1D2B (UniProt Q9UPU7),0.076,0.006,0.041,0.007,0.027,-0.096,-0.005,0.007,-0.057,0.052
TRAF2 isoform 2 (UniProt Q12933),-0.032,0.004,-0.032,-0.047,0.006,-0.045,0.007,0.005,-0.011,0.053
THEMIS2 (UniProt Q5TEJ8),-0.052,0.029,-0.025,0.004,-0.026,-0.001,0.006,-0.042,-0.059,0.065
TPP2 (UniProt Q5VZU9),-0.023,0.069,-0.057,-0.309 (active),0.02,0.104,-0.087,-0.029,-0.044,0.137
TUBB1 (UniProt Q9H4B7),-0.006,-0.007,-0.025,0.093,-0.01,-0.015,-0.027,-0.046,0.036,-0.06
TBCE (UniProt Q15813),-0.019,-0.039,-0.042,-0.002,0.025,-0.034,-0.004,0.001,0.033,0.039
TTL (UniProt Q8NG68),-0.015,-0.057,-0.067,0.096,0.356 (active),-0.033,-0.112,-0.011,-0.091,-0.048
TMEM87B (UniProt Q96K49),-0.044,0.147,-0.017,0.004,0.039,-0.077,0.068,0.026,0.126,0
TROAP (UniProt Q12815),0.001,-0.088,0.038,-0.065,-0.095,0.072,-0.009,-0.008,-0.1,0.004
UCHL5 isoform 3 (UniProt Q9Y5K5),0.042,-0.029,0.022,0.121,-0.01,-0.044,-0.007,-0.015,-0.019,-0.02
TUBE1 (UniProt Q9UJT0),-0.008,-0.005,0.095,0.214,-0.01,-0.076,0.054,-0.034,-0.066,-0.029
UFM1 (UniProt P61960),0.134,0.033,0.191,0.566 (active),0.077,-0.36,-0.002,0.022,0.102,-0.319
UGDH (UniProt O60701),0.009,-0.021,-0.015,0.037,-0.063,-0.067,-0.073,-0.053,-0.019,-0.022
TUBGCP3 (UniProt Q96CW5),-0.017,0.012,-0.055,-0.012,0.036,-0.054,0.027,0.014,-0.057,0.013
TRIM65 (UniProt Q6PJ69),0.028,-0.035,-0.046,-0.06,0.072,-0.102,0.042,-0.02,0.034,0.088
TDRD3 isoform 3 (UniProt Q9H7E2),0.005,-0.038,0.024,0.127,-0.02,-0.068,0.034,-0.151,0.093,0.01
TGOLN2 isoform 7 (UniProt O43493),-0.007,0.001,0.045,-0.051,0.021,0.034,-0.065,-0.03,0.032,0.034
TUBB4B (UniProt P68371),0.027,0.017,-0.027,0.053,-0.029,0.004,0.011,-0.024,0.027,-0.043
TOE1 (UniProt Q96GM8),0.002,-0.057,0.003,-0.023,0.052,-0.016,0.059,-0.04,0.047,0.059
TERF2IP (UniProt Q9NYB0),-0.007,0.007,0.021,0.249 (active),0.022,-0.122,-0.023,-0.016,0.004,-0.181
TUBB2A (UniProt Q13885),0.009,0.011,-0.049,-0.016,-0.012,0.028,-0.011,0.004,0.026,-0.005
TOX4 (UniProt O94842),0.058,0.025,-0.068,-0.259 (active),0.06,0.231 (active),-0.094,0.041,-0.043,0.189
